Compound activity (PubChem BioAssay)
NS1 function inh – inhibitors of influenza NS1 protein function; Potency, µM (titrated, usually from 46.1 µM), without a hit: at the top dose activity, positive = more growth; hit rate 0.4% among 270,000; AID 2326; also: potency is read from the fitted curve at half-maximal effect; actives are rising curves; nearly all actives have a fitted effect of over 50% in size
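OD600 was taken as the measure of yeast growth restored by compound in an NS1-expressing S. cerevisiae strain. Cells had been washed out of glucose medium and diluted 1:100 into galactose -URA medium, pH 6.0.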
Cruzain Triton – blocks cruzain activity in presence of Triton detergent | P25779 | purified cruzain, Z-FR-AMC fluorescence, 0.01% Triton | Potency, µM, for the others: max response, negative = inhibition, hits mostly inhibitors | hit rate 0.43% among 200,000 | AID 1478; active = well fitted curve in the direction sought with a large enough effect; inconclusive = small, poorly fitted or top-dose-only effect, or another doubt; inactive = no such curve, though single readings can be large; an effect the other way counts as inactive or inconclusive;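 also: potency is read from the fitted curve at half-maximal effect; plate controls were neutral wells for no effect and buffer without enzyme for full effect; nearly all actives have a fitted effect of over 40% in size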
Target sequence (P25779 123-467 limits assumed): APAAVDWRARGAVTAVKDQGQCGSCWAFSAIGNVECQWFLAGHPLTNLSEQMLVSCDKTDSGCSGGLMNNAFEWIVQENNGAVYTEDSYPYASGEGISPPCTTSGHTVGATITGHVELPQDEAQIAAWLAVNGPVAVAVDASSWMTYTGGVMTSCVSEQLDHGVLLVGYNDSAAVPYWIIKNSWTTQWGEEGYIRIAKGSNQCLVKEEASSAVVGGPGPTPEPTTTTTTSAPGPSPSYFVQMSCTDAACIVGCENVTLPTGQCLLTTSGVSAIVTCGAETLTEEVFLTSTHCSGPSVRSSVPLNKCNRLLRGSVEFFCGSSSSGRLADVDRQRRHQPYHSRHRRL
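Steps: dispense cruzain (1.5 nM final) in acetate buffer pH 5.5 with DTT and 0.01% Triton X-100; pin-transfer compounds; incubate 15 min RT; add Z-FR-AMC (2 uM final); read fluorescence every 30 s, using the 60 s intensity change.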
Cruzain inh noDet – cruzain (T. cruzi) inhibition without detergent; Potency, µM, for the others: max response, negative = inhibition, most hits filed as inhibitors; AID 1476; P25779; purified cruzain, Z-FR-AMC fluorescence, no detergent; hit rate 2.3% among 200,000; active = well fitted curve in the direction sought with a large enough effect; inconclusive = small, poorly fitted or top-dose-only effect, or another doubt; inactive = no such curve, though single readings can be large; an effect the other way counts as inactive or inconclusive;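 also: potency is read from the fitted curve at half-maximal effect; plate controls were enzyme without inhibitor for no effect and buffer without enzyme for full effect; nearly all actives have a fitted effect of over 40% in size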
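Purified cruzain at 1.5 nM, pre-incubated 15 min with compound at room temperature in 100 mM sodium acetate pH 5.5, 5 mM DTT, 0.00005% Triton X-100. Reaction started with 2 uM Z-FR-AMC; AMC fluorescence increase over 60 s gives rate.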
Flu NS1 inh – validation of influenza NS1 protein function inhibitors | shares compounds with NS1 function inh | influenza NS1 function cell assay, 15-point titration | activity change, negative = inhibition, % at 32.9 µM | 1,400 tested, under 10 active; also: 0% is about no effect
PR8 titer – reduces influenza A/PR/8/34 replication in MDCK cells; hit rate 30% among 95; virus titer (log TCID50), log10 TCID50 at 5 µM; shares compounds with NS1 function inh; AID 504647; MDCK infected influenza A/PR/8/34, virus titer TCID50; active compounds read low; call rule not given here
* = called active by the depositor; ? = inconclusive; . = no result given. Shown is part of a subset that was picked to be rich in hits. Unless noted, calls follow the shape of the full dose curve.

SMILES	NS1 function inh	Cruzain Triton	Cruzain inh noDet	Flu NS1 inh	others
COC(=O)c1c(C)oc2ccc(N(C(=O)c3ccncc3)S(=O)(=O)c3ccc4ccccc4c3)cc12	11µM*	-1%	-29%	3
Cc1cc(C(=O)CN(Cc2ccc(F)cc2)S(=O)(=O)c2ccc3c(c2)OCCO3)c(C)n1C	11µM*	-7%	-9%	-16
COc1cc(C(=O)Nc2cccc(-c3nc4cc(C)ccc4o3)c2)cc(OC)c1OC	29%	0%	?	.
O=C(NC1(C(F)(F)F)N=C(c2ccccc2)N(Cc2ccccc2)C1=O)c1ccc(F)cc1 (stereo unspecified)	.	-5%	1%	.
COc1ccccc1/C=C1/C(=O)ON=C1C	3%	.	.	.
Cc1ccc(N2C(=O)CS(=O)(=O)C23C(=O)N(C)c2ccccc23)cc1F (stereo unspecified)	.	-2%	-25%	.
Cc1nn(-c2ccccc2)c(C)c1/C=N/NC(=O)c1cc(-c2ccc(Cl)s2)[nH]n1	8.9µM*	-1%	?	6
C#CCOc1c(Cl)cc(/C=C2/C(=O)ON=C2C)cc1OCC	9%	.	.	.
Cc1cc2cc(CNC(=O)c3ccc(C)c([N+](=O)[O-])c3)ccc2[nH]1	8.9µM*	-3%	?	-23
CS(=O)(=O)N1CCc2cc(-c3csc(NC(=O)Cc4cccs4)n3)ccc21	11µM*	3%	20µM*	19
Cc1ccc([N+](=O)[O-])cc1NC1OC(CO)C(O)C1O (stereo unspecified)	6%	4%	1%	.
O=S(=O)(NCCN1CCOCC1)c1ccc(Cl)c(Cl)c1	5%	.	.	.
Cc1ccccc1Nc1sc(C(=O)c2ccc(F)cc2)c(N)c1C(=O)NCCc1ccccc1	.	-4%	?	.
Cc1ccc(C2C(C#N)=C(N)N(c3cccnc3)C3=C2C(=O)CCC3)s1 (stereo unspecified)	7%	.	.	.
COc1ncc2nc(-c3cc(F)cc(F)c3)c(=O)n(Cc3cccs3)c2n1	.	1%	-1%	.
CC1=CC(=O)CC2C1(C)CCC(C)C2(C)CCC(C)CC(=O)O (stereo unspecified)	5%	.	.	.
CCOc1ccc(NC(=O)CSc2nnc(-c3ccc(OCC)cc3)o2)cc1	.	-3%	-6%	.
C#CCn1c(=NC(=O)c2ccc(S(=O)(=O)N3CCCc4ccccc43)cc2)sc2cc(S(N)(=O)=O)ccc21	11µM*	-2%	7.9µM*	18
C[C@H]1c2cccc(O)c2C(O)=C2C(=O)[C@]3(O)C(O)=C(C(N)=O)C(=O)C(N(C)C)[C@@H]3[C@@H](O)C21 (stereo partly specified)	7.1µM*	2%	7%	-11
COc1ccc(/C=N/NC(=O)Cc2csc(Nc3cccc(C(F)(F)F)c3)n2)c(OC)c1	18%	-3%	-27%	.
Cc1ccccc1N1C(=O)NC(=O)/C(=C\c2ccc3c(c2)CCCN3Cc2ccccc2)C1=O	?	-13%	25%	-31
Cc1cc(N2CCCC2)nc(-c2ccccc2O)n1	0.71µM*	-3%	-7%	-23
CCOC(=O)C1=C(c2ccccc2)NC(=S)NC1c1ccc(Cl)c([N+](=O)[O-])c1 (stereo unspecified)	19%	-11%	?	.
COc1ccc(N=C2SC(CC(=O)Nc3ccc(F)cc3)C(=O)N2Cc2ccco2)cc1 (stereo unspecified)	8%	-6%	-18%	.
CCOc1ccc2nnc(-c3ccc(Br)cc3)n2n1	-6%	1%	16%	.
SMILES	NS1 function inh	Cruzain Triton	Cruzain inh noDet	Flu NS1 inh	others
c1ccc(Nc2cc(Nc3ccccc3)[nH]n2)cc1	4.5µM*	-7%	0%	-5
Cc1cc2nnc(SCC(=O)Nc3cc(S(=O)(=O)N4CCOCC4)ccc3Cl)n2c2ccccc12	10µM*	3%	?	19
CCN(CC)CCN1C(=O)C(=O)/C(=C(/O)c2c(C)[nH]c(C(=O)OC)c2C)C1c1ccc(C)o1 (stereo unspecified)	0%	.	.	.
O=C1CSCN1c1cc(Cl)ccc1Cl	?	.	.	9
N#CCC(=O)Nc1sc2c(c1C(N)=O)CCCC2	8.9µM*	-4%	7%	18
Cc1cccc(NC(=O)c2c(NC(=O)C(F)(F)F)sc3c2CCCCC3)c1	.	-25%	-23%	.
N#C/C(=C/c1ccc(N2CCCCC2)o1)C(=O)Nc1ccc(Cl)cc1	-5%	-2%	-30%	.
CSC1=NC2(CC(c3ccccc3)Oc3cc(O)ccc32)CC(C)(C)N1 (stereo unspecified)	-2%	?	-28%	.
CSC1=NCCN1C(=O)c1ccco1	-51%	-2%	-3%	.
Cn1c(=O)cc(OCCCC(=O)NCCCN2CCN(Cc3ccccc3)CC2)c2ccccc21	3.5µM*	-1%	4%	-16
COc1cc(/C=N/n2c(-c3ccc4c(c3)NC(=O)CO4)csc2=Nc2cccc(C)c2)ccc1O	11µM*	-11%	-19%	28	PR8 titer=8.3
COC(=O)Cc1[nH]nc2c1C(c1cc(OC)c(OC)c(OC)c1)C(C#N)=C(N)O2 (stereo unspecified)	10%	.	.	.
CC(C)CC(C(=O)Nc1ccc2c(c1)OCCO2)N1C(=O)c2ccccc2C1=O (stereo unspecified)	-2%	-8%	-7%	.
CCCCCC1C(=O)O[C@H](C)[C@@H](NC(=O)c2cccc(NC=O)c2O)C(=O)OC(C)C1OC(=O)CC(C)C (stereo partly specified)	.	-6%	-27%	.
CCOc1c(Br)cc(/C=N\NC(=O)c2ccccc2)cc1OC	-32%	-5%	-4%	.
O=C(O)CC(CC(=O)Nc1ccc(-n2ccc(C(F)(F)F)n2)cc1)c1ccccc1 (stereo unspecified)	?	.	.	-5
Cc1ccc(S(=O)(=O)N2CCOCC2)cc1NC(=O)CSc1nnc2cc(C)c3ccccc3n12	8%	3%	?	.
Cc1nn(-c2ccccc2)c(N)c1C1(O)C(=O)Nc2ccc([N+](=O)[O-])cc21 (stereo unspecified)	2%	.	.	.
N#Cc1c(NC(=O)c2ccc(-c3ccccc3[N+](=O)[O-])o2)sc2c1CCCC2	?	2%	?	-17
CC(C)(C)c1nc(N2CCN(C(=O)c3ccco3)CC2)c2nnn(Cc3ccccc3Cl)c2n1	13µM*	-2%	-3%	?
COc1cccc(-n2cc(C(=O)NCCc3ccc(C)cc3)c3ccccc3c2=O)c1	.	0%	20%	.
O=C(c1cc(NC(=O)C23CC4CC(CC(C4)C2)C3)cc(NC(=O)C23CC4CC(CC(C4)C2)C3)c1)N1CCCCC1	11µM*	-1%	?	12
COc1ccc(/C=N\NC(=O)c2ccccc2Br)cc1COc1c(F)c(F)cc(F)c1F	-24%	.	.	.
COc1ccccc1NC(=O)c1c(N=Cc2ccccc2O)cnn1C	-11%	.	.	.
O=C(C1=C[C@@H]2[C@H]3C(=O)N(c4ccccc4Cl)C(=O)[C@H]3[C@@H](C(=O)c3ccc(Cl)cc3)N2C=C1)c1ccccc1	?	-8%	-24%	.
SMILES	NS1 function inh	Cruzain Triton	Cruzain inh noDet	Flu NS1 inh	others
CCN1C(=O)c2cccc3c(S(=O)(=O)NCC4CCCO4)ccc1c23 (stereo unspecified)	-11%	.	.	.
Cc1cc2cc(CNC(=O)c3cccs3)ccc2n1C	?	-1%	?	13
Cc1cccc(C(=O)NN2C(=O)C3C(c4ccccc4)C=CC(c4ccccc4)C3C2=O)c1 (stereo unspecified)	3.2µM*	-6%	-3%	-1
Cc1ccc(S(=O)(=O)CC(=O)Nc2sc3c(c2C#N)CCCC3)cc1	.	4%	8%	.
Cc1ccc([N+](=O)[O-])cc1N(CC(=O)Nc1ccc(S(=O)(=O)Nc2cccc(C(F)(F)F)c2)cc1)S(C)(=O)=O	16µM*	-8%	4%	10
Cc1ccc(S(=O)(=O)Nc2ccccc2C(=O)Nc2ccc(S(=O)(=O)Nc3nccc(C)n3)cc2)cc1	5%	-9%	22%	.
